Compounds without any hit were thinned out: in the full panel of roughly 83,000, 20% have a hit.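 Assay: single dose, 48 h. Readout: percent growth (0 = no net growth; negative = cell death). Active: <10.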 Active and inactive are the calls of the source.

The results in this text go back to PubChem BioAssay (NCI).

Common to all, as to assay: NCI-60 one-dose screen, 48 h (100 = growth as untreated, 0 = no growth, -100 = all killed)
What all share (details): 10 µM unless noted

The subject of experiment [1] is HOP-62 NSCLC.
The test system of experiment [2] is NCI-H460 lung.
Experiment [3] concerns A549/ATCC NSCLC.
Experiment [4] has as its system 786-0 renal.
Experiment [5] concerns DU-145 prostate.
Experiment [6] deals with MALME-3M melanoma.
The test system of experiment [7] is RXF 393 renal.
The subject of experiment [8] is SF-295 CNS.
Experiment [9] relates to UACC-257 melanoma.
The subject of experiment [10] is M14 melanoma.
In experiment [11] the test system is SNB-19 CNS.
Experiment [12] deals with SK-MEL-2 melanoma.
For experiment [13], the system named is UO-31 renal.
Experiment [14] deals with A498 renal.
For experiment [15], the system named is HL-60(TB) leukemia.
The subject of experiment [16] is RPMI-8226 leukemia.
The test system of experiment [17] is OVCAR-5 ovarian.
For experiment [18], the system named is OVCAR-4 ovarian.
Experiment [19] relates to T-47D breast.
For experiment [20], the system named is HCC-2998 colon.

As for `C[C@]12CC[C@@H]3C4=C(CC[C@H]3[C@@H]1CC[C@@H]2O)CC(=O)CC4`, the growth was 103% (inactive) in experiment [1]; 105% (inactive) in experiment [2]; 98.4% (inactive) in experiment [3]; 106% (inactive) in [4]; 116% (inactive) in experiment [5]; 116% (inactive) in [6]. Further, the growth in experiment [7] is 100% (inactive); in experiment [8], 102% (inactive); in experiment [9], 92.8% (inactive); in [10], 107% (inactive); in [11], 95.2% (inactive); in experiment [12] it was 127% (inactive). Further, the growth in experiment [13] was 92% (inactive); in [14] it was 90.6% (inactive); in experiment [15] it was 99.5% (inactive); in experiment [16] it was 91.8% (inactive); in experiment [17], -62.7% (active); in [18] it was 111% (inactive). In addition, the growth is 95.4% (inactive) in experiment [19] and 104% (inactive) in experiment [20].

Regarding `CNC(C)Cc1ccccc1` (configuration not stated) (tested in a mixture with another compound), the growth in [1] is 98% (inactive); in experiment [2], 104% (inactive); in experiment [3], 92.3% (inactive); in experiment [4], 102% (inactive); in experiment [5] it was 108% (inactive); in experiment [6], 103% (inactive). In addition, the growth in experiment [7] is 105% (inactive); in experiment [8], 97.7% (inactive); in experiment [9] it was 109% (inactive); in [10], 103% (inactive); in [11], 105% (inactive); in experiment [13], 82.9% (inactive). The growth in experiment [14] is 92.5% (inactive); in [16], 90.4% (inactive); in experiment [17], 88.1% (inactive); in [18] it was 104% (inactive); in experiment [19], 90.5% (inactive); in experiment [20], 101% (inactive).

As for `CC1(C)N=C(N)N=C(N)N1c1ccc(OCCCCNC(=O)Nc2cccc(S(=O)(=O)F)c2)c(Cl)c1`, the growth was 62.8% (inactive) in experiment [1]; 14.2% (inactive) in experiment [2]; 15.4% (inactive) in experiment [3]; 35.8% (inactive) in experiment [4]; 37.1% (inactive) in [5]; 56.5% (inactive) in experiment [6]. The growth in experiment [7] is 58.2% (inactive); in experiment [9], 45.4% (inactive); in experiment [10] it was 40.4% (inactive); in experiment [11] it was 45.7% (inactive); in experiment [12] it was 81.2% (inactive); in experiment [13], 90.1% (inactive). The growth was 90.3% (inactive) in [14]; 29.4% (inactive) in [15]; 38.1% (inactive) in [16]; 32.5% (inactive) in experiment [17]; 97.1% (inactive) in experiment [18]; 115% (inactive) in experiment [19]. Further, the growth in [20] was 50.8% (inactive).
